From PubChem BioAssay (NCI)
The panel holds about 79,000 compounds, 15% with a hit somewhere; the sample as a whole holds those more often. Values without a mark were called inactive. Calls of active or inactive are those of the source. Cut-off read from the data, not from the text of the source: active = growth inhibition above about 70%; inactive = the rest.

Assays:
[1] = NCI Yeast Anticancer Drug Screen. Data for the rad52 strain (AID 147);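 note: 0% = growth of vehicle-treated control cultures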; settings: S. cerevisiae rad52 mutant growth inhibition, hits give high values
Method in brief: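 Growth of repair-deficient yeast cells was compared between compound-treated and vehicle-treated cultures to give percent inhibition.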

[2] = NCI Yeast Anticancer Drug Screen. Data for the wt1 strain (AID 149);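 note: 0% = growth of vehicle-treated wt1 cultures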; settings: S. cerevisiae wt1 strain (SPY 50644) growth inhibition, hits give high values
Method in brief: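 Readout: yeast growth inhibition, normalised to vehicle controls, in the wt1 strain exposed to test compounds.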

[3] = NCI Yeast Anticancer Drug Screen. Data for the rad50EPP+ strain (AID 151);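 note: 0% = growth of vehicle-treated control cultures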; settings: S. cerevisiae rad50 mutant strain, hits give high values
Method in brief: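 Measured: growth inhibition of rad50EPP+ yeast. Reference: vehicle-treated controls. Screen uses strains with defined genetic alterations in DNA damage repair or cell cycle control.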

[4] = NCI Yeast Anticancer Drug Screen. Data for the mgt1 strain (AID 153); settings: S. cerevisiae mgt1 mutant growth inhibition, hits give high values
Method in brief: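 Compounds were applied to mgt1 mutant yeast, and growth was then compared against vehicle-treated control cultures to give percent inhibition.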

[5] = NCI Yeast Anticancer Drug Screen. Data for the rad50 strain (AID 155);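 note: 0% = growth of vehicle-only cultures of the same strain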; settings: S. cerevisiae rad50 strain growth inhibition, hits give high values
Method in brief: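 Compounds were tested on a yeast strain with an engineered DNA damage repair alteration; the reported value is growth inhibition normalised to vehicle treatment.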

[6] = NCI Yeast Anticancer Drug Screen. Data for the mec2-1 strain (AID 157); settings: S. cerevisiae mec2-1 strain, hits give high values
Method in brief: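 Compounds were applied to mec2-1 yeast cells. Their growth was then compared with that of vehicle-treated cultures to give growth inhibition.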

[7] = NCI Yeast Anticancer Drug Screen. Data for the rad14 strain (AID 159);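 note: 0% = growth of vehicle-treated control cultures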; settings: S. cerevisiae rad14 strain growth inhibition, hits give high values
Method in brief: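 Compound-treated yeast with a defined DNA-repair lesion; growth inhibition normalised to vehicle-treated cultures.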

[8] = NCI Yeast Anticancer Drug Screen. Data for the sgs1 mgt1 strain (AID 161);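 note: 0% = growth of cultures given vehicle only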; settings: S. cerevisiae sgs1 mgt1 strain, hits give high values
Method in brief: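 Percent growth inhibition was derived by comparing compound-exposed mutant yeast with vehicle-exposed cultures. The strain carries alterations in DNA damage repair.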

[9] = NCI Yeast Anticancer Drug Screen. Data for the CLN2oe strain (AID 163);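 note: 0% = growth of vehicle-only control cultures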; settings: S. cerevisiae CLN2oe strain, hits give high values
Method in brief: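 Cells of an engineered yeast line with disturbed cell-cycle regulation are treated with compound. Inhibition of growth is then calculated relative to the vehicle-treated reference.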

[10] = NCI Yeast Anticancer Drug Screen. Data for the cln2 rad14 strain (AID 165);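 note: 0% = growth equal to vehicle treated cultures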; settings: S. cerevisiae cln2 rad14 strain, hits give high values
Method in brief: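 Strain: cln2 rad14 yeast, altered in cell cycle control and DNA damage repair. Read-out: growth inhibition vs vehicle.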

[11] = NCI Yeast Anticancer Drug Screen. Data for the bub3 strain (AID 167); settings: S. cerevisiae bub3 mutant strain, hits give high values
Method in brief: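 Growth of a checkpoint-deficient yeast mutant is measured after compound exposure. Values represent inhibition relative to vehicle.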

[12] = NCI Yeast Anticancer Drug Screen. Data for the wt2 strain (AID 169);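 note: 0% = growth of vehicle-treated yeast cultures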; settings: S. cerevisiae wt2 strain growth inhibition, hits give high values
Method in brief: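 Growth of compound-treated yeast is measured and expressed as inhibition relative to vehicle-only controls.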

[13] = NCI Yeast Anticancer Drug Screen. Data for the mlh1 strain (AID 171);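 note: 0% = growth of vehicle-treated control cultures of the same strain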; settings: S. cerevisiae mlh1 strain growth inhibition, hits give high values
Method in brief: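 Test agents were incubated with yeast bearing a defined DNA damage repair or cell cycle control alteration; values are growth inhibition normalised to vehicle-treated cultures.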

[14] = NCI Yeast Anticancer Drug Screen. Data for the sgs1 strain (AID 173);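 note: 0% = growth of vehicle-only control cultures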; settings: S. cerevisiae sgs1 mutant, hits give high values
Method in brief: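 Strain with an altered DNA repair or cell cycle pathway exposed to compound. Growth then measured. Value = inhibition versus vehicle control.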

[15] = NCI Yeast Anticancer Drug Screen. Data for the mlh1 rad18 strain (AID 175); settings: S. cerevisiae mlh1 rad18 strain growth inhibition, hits give high values
Method in brief: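 A repair-deficient yeast strain is exposed to test compound, and growth is scored relative to vehicle-treated controls.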

[16] = NCI Yeast Anticancer Drug Screen. Data for the rad18 strain (AID 177); settings: S. cerevisiae rad18 mutant growth inhibition, hits give high values
Method in brief: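 DNA-repair-defective yeast; compound treatment; growth inhibition scored against vehicle.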

[17] = at 5.0 µM (retest, dose inferred, filed as 0.5)
[18] = at 50.0 µM (retest, dose inferred, filed as 5.0)

**Q.** What does the source list for O=C(NNc1ccccc1)C(CCCCNS(=O)(=O)Cc1ccccc1)NS(=O)(=O)Cc1ccccc1 (stereo unspecified)?
**A.** growth inhibition ([1]; at 1.2 µM): 3%; growth inhibition ([1]; at 3.7 µM): 9%; growth inhibition ([1]; at 11.0 µM): 29%; growth inhibition ([1]; at 33.0 µM): 46%; growth inhibition ([1]; at 100.0 µM): 72% (active); growth inhibition ([2]; at 1.2 µM): 4%; growth inhibition ([2]; at 3.7 µM): 9%; growth inhibition ([2]; at 11.0 µM): 26%; growth inhibition ([2]; at 33.0 µM): 44%; growth inhibition ([2]; at 100.0 µM): 54%; growth inhibition ([3]; at 1.2 µM): 3%; growth inhibition ([3]; at 3.7 µM): 10%; growth inhibition ([3]; at 11.0 µM): 25%; growth inhibition ([3]; at 33.0 µM): 55%; growth inhibition ([3]; at 100.0 µM): 68%; growth inhibition ([4]; at 1.2 µM): 0%; growth inhibition ([4]; at 3.7 µM): 11%; growth inhibition ([4]; at 11.0 µM): 13%; growth inhibition ([4]; at 33.0 µM): 18%; growth inhibition ([4]; at 100.0 µM): 18%; growth inhibition ([5]; at 1.2 µM): 5%; growth inhibition ([5]; at 3.7 µM): 10%; growth inhibition [5, 17]: 18%; growth inhibition ([5]; at 11.0 µM): 36%; growth inhibition ([5]; at 33.0 µM): 56%; growth inhibition [5, 18]: 53%; growth inhibition ([5]; at 50.0 µM): 51.2%; growth inhibition ([5]; at 100.0 µM): 85% (active); growth inhibition ([6]; at 1.2 µM): -2%; growth inhibition ([6]; at 3.7 µM): 8%; growth inhibition [6, 17]: 5%; growth inhibition ([6]; at 11.0 µM): 25%; growth inhibition ([6]; at 33.0 µM): 48%; growth inhibition [6, 18]: 34%; growth inhibition ([6]; at 50.0 µM): 26.4%; growth inhibition ([6]; at 100.0 µM): 39%; growth inhibition ([7]; at 1.2 µM): 0%; growth inhibition ([7]; at 3.7 µM): 1%; growth inhibition ([7]; at 11.0 µM): 3%; growth inhibition ([7]; at 33.0 µM): 13%; growth inhibition ([7]; at 100.0 µM): 18%; growth inhibition [8, 17]: 10%; growth inhibition [8, 18]: 54%; growth inhibition ([8]; at 50.0 µM): 51.5%; growth inhibition ([9]; at 1.2 µM): 1%; growth inhibition ([9]; at 3.7 µM): 6%; growth inhibition ([9]; at 11.0 µM): 31%; growth inhibition ([9]; at 33.0 µM): 51%; growth inhibition ([9]; at 100.0 µM): 44%; growth inhibition [10, 17]: 5%; growth inhibition [10, 18]: 46%; growth inhibition ([10]; at 50.0 µM): 14.8%; growth inhibition ([11]; at 1.2 µM): 1%; growth inhibition ([11]; at 3.7 µM): 3%; growth inhibition [11, 17]: 11%; growth inhibition ([11]; at 11.0 µM): 44%; growth inhibition ([11]; at 33.0 µM): 87% (active); growth inhibition [11, 18]: 86% (active); growth inhibition ([11]; at 50.0 µM): 53.6%; growth inhibition ([11]; at 100.0 µM): 47%; growth inhibition ([12]; at 1.2 µM): 2%; growth inhibition ([12]; at 3.7 µM): 6%; growth inhibition ([12]; at 11.0 µM): 22%; growth inhibition ([12]; at 33.0 µM): 28%; growth inhibition ([12]; at 100.0 µM): 51%; growth inhibition ([13]; at 1.2 µM): 1%; growth inhibition ([13]; at 3.7 µM): 1%; growth inhibition ([13]; at 11.0 µM): 11%; growth inhibition ([13]; at 33.0 µM): 32%; growth inhibition ([13]; at 100.0 µM): 44%; growth inhibition ([14]; at 1.2 µM): 2%; growth inhibition ([14]; at 3.7 µM): 7%; growth inhibition ([14]; at 11.0 µM): 25%; growth inhibition ([14]; at 33.0 µM): 42%; growth inhibition ([14]; at 100.0 µM): 68%; growth inhibition [15, 17]: 14%; growth inhibition [15, 18]: 56%; growth inhibition ([15]; at 50.0 µM): 75.2% (active); growth inhibition ([16]; at 1.2 µM): 2%; growth inhibition ([16]; at 3.7 µM): 19%; growth inhibition ([16]; at 11.0 µM): 62%; growth inhibition ([16]; at 33.0 µM): 90% (active); growth inhibition ([16]; at 100.0 µM): 50%

**Q.** What does the source list for CCC(C)(C)c1ccc(Oc2ccccc2)c(N)c1?
**A.** growth inhibition ([1]; at 1.2 µM): -21%; growth inhibition ([1]; at 3.7 µM): -4%; growth inhibition ([1]; at 11.0 µM): 96% (active); growth inhibition ([1]; at 33.0 µM): 99% (active); growth inhibition ([1]; at 100.0 µM): 98% (active); growth inhibition ([2]; at 1.2 µM): -15%; growth inhibition ([2]; at 3.7 µM): -12%; growth inhibition ([2]; at 11.0 µM): 97% (active); growth inhibition ([2]; at 33.0 µM): 99% (active); growth inhibition ([2]; at 100.0 µM): 98% (active); growth inhibition ([3]; at 1.2 µM): 3%; growth inhibition ([3]; at 3.7 µM): 36%; growth inhibition ([3]; at 11.0 µM): 66%; growth inhibition ([3]; at 33.0 µM): 84% (active); growth inhibition ([3]; at 100.0 µM): 90% (active); growth inhibition ([4]; at 1.2 µM): -16%; growth inhibition ([4]; at 3.7 µM): -1%; growth inhibition ([4]; at 11.0 µM): 96% (active); growth inhibition ([4]; at 33.0 µM): 99% (active); growth inhibition ([4]; at 100.0 µM): 99% (active); growth inhibition ([5]; at 1.2 µM): -33%; growth inhibition ([5]; at 3.7 µM): -6%; growth inhibition [5, 17]: 42%; growth inhibition ([5]; at 11.0 µM): 94% (active); growth inhibition ([5]; at 33.0 µM): 98% (active); growth inhibition [5, 18]: 51%; growth inhibition ([5]; at 50.0 µM): 90.5% (active); growth inhibition ([5]; at 100.0 µM): 99% (active); growth inhibition ([6]; at 1.2 µM): -40%; growth inhibition ([6]; at 3.7 µM): -24%; growth inhibition [6, 17]: 44%; growth inhibition ([6]; at 11.0 µM): 96% (active); growth inhibition ([6]; at 33.0 µM): 99% (active); growth inhibition [6, 18]: 50%; growth inhibition ([6]; at 50.0 µM): 93.2% (active); growth inhibition ([6]; at 100.0 µM): 99% (active); growth inhibition ([7]; at 1.2 µM): -2%; growth inhibition ([7]; at 3.7 µM): 13%; growth inhibition ([7]; at 11.0 µM): 97% (active); growth inhibition ([7]; at 33.0 µM): 99% (active); growth inhibition ([7]; at 100.0 µM): 99% (active); growth inhibition [8, 17]: 2%; growth inhibition [8, 18]: 97% (active); growth inhibition ([8]; at 50.0 µM): 93.5% (active); growth inhibition ([9]; at 1.2 µM): -22%; growth inhibition ([9]; at 3.7 µM): -2%; growth inhibition ([9]; at 11.0 µM): 96% (active); growth inhibition ([9]; at 33.0 µM): 99% (active); growth inhibition ([9]; at 100.0 µM): 97% (active); growth inhibition [10, 17]: 62%; growth inhibition [10, 18]: 99% (active); growth inhibition ([10]; at 50.0 µM): 92.3% (active); growth inhibition ([11]; at 1.2 µM): -10%; growth inhibition ([11]; at 3.7 µM): -6%; growth inhibition [11, 17]: 36%; growth inhibition ([11]; at 11.0 µM): 95% (active); growth inhibition ([11]; at 33.0 µM): 99% (active); growth inhibition [11, 18]: 99% (active); growth inhibition ([11]; at 50.0 µM): 92.3% (active); growth inhibition ([11]; at 100.0 µM): 98% (active); growth inhibition ([12]; at 1.2 µM): -17%; growth inhibition ([12]; at 3.7 µM): 0%; growth inhibition ([12]; at 11.0 µM): 97% (active); growth inhibition ([12]; at 33.0 µM): 99% (active); growth inhibition ([12]; at 100.0 µM): 99% (active); growth inhibition ([13]; at 1.2 µM): -30%; growth inhibition ([13]; at 3.7 µM): -18%; growth inhibition ([13]; at 11.0 µM): 95% (active); growth inhibition ([13]; at 33.0 µM): 98% (active); growth inhibition ([13]; at 100.0 µM): 98% (active); growth inhibition ([14]; at 1.2 µM): -17%; growth inhibition ([14]; at 3.7 µM): 6%; growth inhibition ([14]; at 11.0 µM): 94% (active); growth inhibition ([14]; at 33.0 µM): 99% (active); growth inhibition ([14]; at 100.0 µM): 98% (active); growth inhibition [15, 17]: 39%; growth inhibition [15, 18]: 45%; growth inhibition ([15]; at 50.0 µM): 91.2% (active); growth inhibition ([16]; at 1.2 µM): -31%; growth inhibition ([16]; at 3.7 µM): -7%; growth inhibition ([16]; at 11.0 µM): 94% (active); growth inhibition ([16]; at 33.0 µM): 99% (active); growth inhibition ([16]; at 100.0 µM): 97% (active)
